A short description of experiment [1]: BSK_LPS_SRB: Viability Assessment in the BioMAP Diversity Plus: LPS Assay (AID 2283079).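 Also: total protein by sulforhodamine B absorbance as a cytotoxicity measure; measured one day after compound addition.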 Conditions: primary human HUVEC with PBMC. The procedure, abridged:
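HUVEC + PBMC co-culture, LPS-stimulated; compound 24 h. 10% TCA fix, 0.1% SRB stain, A560. Bidirectional fit vs DMSO.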

Read-out in experiment [2]: Interleukin-1 alpha (IL1a), IL1A (gene 3552)
In words: BSK_LPS_IL1a: BioMAP Diversity Plus: LPS Assay for Interleukin-1 alpha (IL1a) Biomarker Activity (AID 2283080). The following applies: primary human HUVEC with PBMC; actives raise or lower the signal. The procedure, abridged: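 HUVEC/PBMC co-culture, LPS system; 24 h after dosing; IL-1a by ELISA; gain or loss of signal fitted bidirectionally vs DMSO baseline.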

Read-out in experiment [3]: Monocyte Chemoattractant Protein-1 (MCP1), CCL2 (gene 6347)
Description: BSK_LPS_MCP1: BioMAP Diversity Plus: LPS Assay for Monocyte Chemoattractant Protein-1 (MCP1) Biomarker Activity (AID 2283081).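 As to AC50: secreted MCP-1 protein quantified by ELISA in culture supernatant.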 The following applies: primary human HUVEC with PBMC; actives raise or lower the signal. Put shortly:
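ELISA read-out of MCP-1 after 24 h chemical dosing of a human umbilical vein endothelial cell/peripheral blood mononuclear cell co-culture stimulated with LPS. Gain or loss of signal fitted relative to DMSO controls.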

Experiment [4] can be described thus: BSK_LPS_PGE2: BioMAP Diversity Plus: LPS Assay for Prostaglandin E2 (PGE2) Biomarker Activity (AID 2283082).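 As to AC50: secreted prostaglandin E2 measured by ELISA in LPS-stimulated co-culture.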 Conditions: primary human HUVEC with PBMC; actives raise or lower the signal. The procedure, abridged:
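ELISA read-out of PGE2 from human umbilical vein endothelial cells co-cultured with peripheral blood mononuclear cells under LPS, 24 h post-dose. Gain or loss of signal scored relative to DMSO baseline.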

Read-out in experiment [5]: Macrophage colony-stimulating factor (MCSF), CSF1 (gene 1435)
Description: BSK_LPS_MCSF: BioMAP Diversity Plus: LPS Assay for Macrophage colony-stimulating factor (MCSF) Biomarker Activity (AID 2283083). The following applies: primary human HUVEC with PBMC; actives raise or lower the signal. The procedure, abridged: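 HUVEC + PBMC co-culture (human primary), 24 h post-dose; M-CSF by ELISA; gain/loss of signal fitted bidirectionally vs DMSO baseline.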

Read-out in experiment [6]: Tissue Factor, F3 (gene 2152)
In words: BSK_LPS_TissueFactor: BioMAP Diversity Plus: LPS Assay for Tissue Factor Biomarker Activity (AID 2283084). Conditions: primary human HUVEC with PBMC; actives raise or lower the signal. Put shortly: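 HUVEC/PBMC co-culture, LPS-activated; CD142 ELISA read 24 h post-dose; bidirectional curve fit vs DMSO negative control.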

Read-out in experiment [7]: Tumor necrosis factor (Homo sapiens) (UniProt P01375)
Description: BSK_LPS_TNFa: BioMAP Diversity Plus: LPS Assay for Tumour Necrosis Factor alpha (TNFa) Biomarker Activity (AID 2283085).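 As to AC50: TNFa protein level quantified by ELISA in the co-culture.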 The following applies: primary human HUVEC with PBMC; actives raise or lower the signal. The procedure, abridged: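 HUVEC/PBMC co-culture, LPS-stimulated; 24 h post-dose; TNFa by ELISA; gain or loss of signal fitted bidirectionally vs DMSO baseline.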

Read-out in experiment [8]: Vascular cell adhesion molecule 1 (VCAM1), VCAM1 (gene 7412)
In words: BSK_LPS_VCAM1: BioMAP Diversity Plus: LPS Assay for Vascular cell adhesion molecule 1 (VCAM1) Biomarker Activity (AID 2283086). The following applies: primary human HUVEC with PBMC; actives raise or lower the signal. Put shortly:
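ELISA read-out of VCAM-1 at 24 h post-dosing in an LPS-driven HUVEC/PBMC primary human co-culture; gain or loss of signal fitted bidirectionally against DMSO baseline. Cytotoxicity tracked in parallel cultures by SRB total-protein staining.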

Read-out in a further experiment: CD38, CD38 (gene 952)
Description: BSK_SAg_CD38: BioMAP Diversity Plus: SAg Assay for CD38 Biomarker Activity (AID 2283087). Conditions: primary human HUVEC with PBMC; actives raise or lower the signal. The procedure, abridged:
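Measures CD38 on a human endothelial/PBMC co-culture driven by SEB and TSST-1, 24 h after compound exposure, using ELISA with fluorescence detection; DMSO defines baseline for bidirectional curve fitting.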

Read-out in another experiment: CD40, CD40 (gene 958)
Description: BSK_SAg_CD40: BioMAP Diversity Plus: SAg Assay for CD40 Biomarker Activity (AID 2283088). Conditions: primary human HUVEC with PBMC; actives raise or lower the signal. The procedure, abridged:
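HUVEC/PBMC co-culture, 24 h post-dose; CD40 by ELISA, fluorescence intensity; bidirectional fit vs DMSO negative control.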

Read-out in experiment [9]: Monocyte Chemoattractant Protein-1 (MCP1), CCL2 (gene 6347)
Description: BSK_SAg_MCP1: BioMAP Diversity Plus: SAg Assay for Monocyte Chemoattractant Protein-1 (MCP1) Biomarker Activity (AID 2283090). The following applies: primary human HUVEC with PBMC; actives raise or lower the signal. Put shortly:
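Values derive from bidirectional fitting of ELISA-measured MCP1 against DMSO controls. Readings were taken 24 h after dosing human vascular endothelial cells co-cultured with peripheral blood mononuclear cells under superantigen stimulation.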

Read-out in experiment [10]: E-selectin (Homo sapiens) (UniProt P16581)
Description: BSK_SAg_Eselectin: BioMAP Diversity Plus: SAg Assay for Eselectin Biomarker Activity (AID 2283091). The following applies: primary human HUVEC with PBMC; actives raise or lower the signal. The procedure, abridged:
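E-selectin ELISA readout at 24 h post-dosing in human umbilical vein endothelial cell/PBMC co-culture; gain or loss of signal fitted relative to DMSO baseline.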

Read-out in experiment [11]: Monokine induced gamma interferon (MIG), CXCL9 (gene 4283)
In words: BSK_SAg_MIG: BioMAP Diversity Plus: SAg Assay for Monokine induced gamma interferon (MIG) Biomarker Activity (AID 2283092). The following applies: primary human HUVEC with PBMC; actives raise or lower the signal. The procedure, abridged:
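HUVEC plus human PBMC co-culture, chemicals dosed and MIG (CXCL9) quantified by ELISA at 24 h. Bidirectional curve fitting against DMSO as negative control and baseline, so both gain and loss of signal count as activity.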

Experiment [12] is described as follows: BSK_SAg_PBMCCytotoxicity: PBMC Cytotoxicity Assessment in the BioMAP Diversity Plus: SAg Assay (AID 2283093).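 Also: fitted both ways against DMSO so a hit may be loss or gain of signal.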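 As to AC50: PBMC superantigen activated with SEB plus TSST-1 one hour after compound addition.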 The following applies: primary human HUVEC with PBMC. Put shortly: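 PBMC viability by Alamar Blue reduction, fluorescence read at 546/580 nm after 6 h dye exposure. Cells were dosed 1 h before SEB plus TSST-1 activation (20 ng/mL final each), then held 90 h; endothelial/PBMC human co-culture.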

Read-out in experiment [13]: Interleukin-8 (IL8), CXCL8 (gene 3576)
Description: BSK_SAg_IL8: BioMAP Diversity Plus: SAg Assay for Interleukin-8 (IL8) Biomarker Activity (AID 2283094). Conditions: primary human HUVEC with PBMC; actives raise or lower the signal. Put shortly: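 HUVEC/PBMC co-culture, 24 h post-dose; IL-8 by ELISA. Gain or loss of signal fitted bidirectionally vs DMSO baseline.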

Experiment [14] in a line: BSK_SAg_Proliferation: Cell Proliferation Assessment in the BioMAP Diversity Plus: SAg Assay (AID 2283095).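 Also: relative cell number as total protein by SRB absorbance in sub-confluent culture.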 Conditions: primary human HUVEC with PBMC. Put shortly:
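HUVEC/PBMC co-culture, 96-well. TCA-fixed (10%), 0.1% SRB stain, A560 at 96 h. Protein content used as viability readout; bidirectional fitting vs DMSO control.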

Experiment [15] can be described thus: BSK_SAg_SRB: Viability Assessment in the BioMAP Diversity Plus: SAg Assay (AID 2283096).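 Also: cells read one day after compound addition; hits may be either gain or loss of signal compared with DMSO.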 Conditions: primary human HUVEC with PBMC. The procedure, abridged: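 Compounds were added to a human vascular co-culture of umbilical vein endothelium and PBMC. After 24 h, parallel cultures were fixed with 10% TCA, stained with 0.1% sulforhodamine B and read at 560 nm. Gain or loss of signal was fitted relative to DMSO.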

Read-out in a further experiment: CD69, CD69 (gene 969)
Description: BSK_SAg_CD69: BioMAP Diversity Plus: SAg Assay for CD69 Biomarker Activity (AID 2283089).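 As to AC50: cell surface CD69 protein quantified by ELISA with fluorescence detection.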 Conditions: primary human HUVEC with PBMC; actives raise or lower the signal. The procedure, abridged: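 HUVEC co-cultured with PBMC were dosed with chemical, and CD69 was measured by ELISA with fluorescence read-out 24 h later. Bidirectional curve fitting used DMSO as negative control and activity baseline.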

Experiment [16] addresses human CYP19A1, CYP19A1 (gene 1588) (UniProt P11511). In words: NVS_ADME_hCYP19A1: NovaScreen (NVS) CYP450-related Enzyme Activity (ADME) Assay for human CYP19A1 (AID 2283098; active = hit-call score of the fitted dose curve at least 0.9, where 1 is the maximum;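 as to AC50: potency for inhibitors seen as loss of fluorescent enzyme signal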). The procedure, abridged:
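Fluorescence intensity read-out; activity taken as signal loss relative to acetonitrile vehicle. Extracted enzyme, specific substrate, no cells, 0.5 h exposure. Duplicate single-point screen at 10 uM, then concentration–response follow-up for actives.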

Results filed as inconclusive are left out. More than one record can exist for a structure, and the calls need not agree. The source made the active and inactive calls. The calls were made as follows, unless noted: active = hit-call score of the fitted dose curve at least 0.9, where 1 is the maximum; inactive = score below 0.9.

Usually AC50 stands for the midpoint of the concentration-response curve, whichever way the signal moves.

human CYP19A1, CYP19A1 (gene 1588), sequence (P11511 whole entry, looked up): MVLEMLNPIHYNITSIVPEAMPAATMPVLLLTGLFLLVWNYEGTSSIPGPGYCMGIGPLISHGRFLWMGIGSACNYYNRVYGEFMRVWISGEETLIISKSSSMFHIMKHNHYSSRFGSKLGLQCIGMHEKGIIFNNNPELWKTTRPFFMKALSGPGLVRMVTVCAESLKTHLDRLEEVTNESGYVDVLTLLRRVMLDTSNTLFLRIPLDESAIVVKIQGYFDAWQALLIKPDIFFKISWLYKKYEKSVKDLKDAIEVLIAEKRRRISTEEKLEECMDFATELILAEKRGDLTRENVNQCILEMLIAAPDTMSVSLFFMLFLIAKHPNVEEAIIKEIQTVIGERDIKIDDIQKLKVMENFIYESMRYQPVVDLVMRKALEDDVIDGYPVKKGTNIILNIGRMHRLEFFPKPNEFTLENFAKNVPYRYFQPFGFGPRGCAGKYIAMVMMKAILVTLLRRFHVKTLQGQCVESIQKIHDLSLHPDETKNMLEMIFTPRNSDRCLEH
Tumor necrosis factor (Homo sapiens), sequence (P01375 whole entry, looked up): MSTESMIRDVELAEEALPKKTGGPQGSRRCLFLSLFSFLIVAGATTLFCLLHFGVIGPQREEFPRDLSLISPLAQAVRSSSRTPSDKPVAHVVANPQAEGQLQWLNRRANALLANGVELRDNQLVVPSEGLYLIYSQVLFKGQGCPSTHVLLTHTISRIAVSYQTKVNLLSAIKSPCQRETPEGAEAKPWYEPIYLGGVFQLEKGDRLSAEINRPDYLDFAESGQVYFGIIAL
E-selectin (Homo sapiens), sequence (P16581 whole entry, looked up): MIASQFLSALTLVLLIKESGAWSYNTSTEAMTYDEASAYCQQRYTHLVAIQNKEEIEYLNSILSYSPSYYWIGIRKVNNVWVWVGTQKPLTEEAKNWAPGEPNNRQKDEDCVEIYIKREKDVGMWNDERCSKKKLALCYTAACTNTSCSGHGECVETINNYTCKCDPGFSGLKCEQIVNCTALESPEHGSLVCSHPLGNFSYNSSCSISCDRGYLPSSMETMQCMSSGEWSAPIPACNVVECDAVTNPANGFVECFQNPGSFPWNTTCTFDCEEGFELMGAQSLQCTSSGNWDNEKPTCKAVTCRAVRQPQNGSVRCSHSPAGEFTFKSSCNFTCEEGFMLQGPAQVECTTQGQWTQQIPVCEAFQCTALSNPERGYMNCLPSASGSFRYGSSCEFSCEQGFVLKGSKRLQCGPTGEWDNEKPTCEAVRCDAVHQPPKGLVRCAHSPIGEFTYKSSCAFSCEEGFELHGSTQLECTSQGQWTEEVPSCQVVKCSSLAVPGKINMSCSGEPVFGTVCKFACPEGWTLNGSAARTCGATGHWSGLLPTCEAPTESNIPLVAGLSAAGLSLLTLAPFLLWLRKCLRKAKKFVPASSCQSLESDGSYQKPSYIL

On to `Cc1nn(C)c(Oc2ccccc2)c1C=NOCc1ccc(C(=O)OC(C)(C)C)cc1`, for which the half-maximal activity concentration (AC50) was 12.6 µM (active) in [1]; 13.2 µM (active) in experiment [2]; 17.5 µM (active) in experiment [3]; 1.11 µM (active) in experiment [4]; 3.48 µM (active) in experiment [5]; 9.84 µM (active) in experiment [8]. Further, the half-maximal activity concentration (AC50) with CD38, CD38 (gene 952) was 5.76 µM (active); with CD40, CD40 (gene 958), 6.66 µM (active); in [9], 7.6 µM (active); in experiment [10], 4.27 µM (active); in experiment [11], 19 µM (active); in [13] it was 3.97 µM (active). Also, the concentration at half-maximal activity (AC50) in [14] is 8.08 µM (active); in [15], 20 µM (active). Besides, the result in [6], in experiment [7] and in [12] was inactive.

Take `CCOC(=O)c1ccc(O)cc1`: the result in experiment [1], in [2], in experiment [3], in experiment [4], in experiment [5] and in experiment [6] was inactive. For the same molecule, the outcome in experiment [7] is “inactive”; in experiment [8], “inactive”; with CD38, CD38 (gene 952), “inactive”; in the experiment with CD40, CD40 (gene 958) it was “inactive”; in the experiment with CD69, CD69 (gene 969) it was “inactive”; in experiment [9], “inactive”. For the same molecule, the result in experiment [10], in experiment [11], in experiment [12], in experiment [13], in [14] and in experiment [15] was inactive.

As to `CCOC(=O)[C@H](C)Oc1ccc(Oc2nc3ccc(Cl)cc3o2)cc1`, the result in experiment [1], in [2], in [3], in experiment [5], in experiment [6] and in experiment [7] was inactive. Besides, the outcome in experiment [8] was “inactive”; with CD40, CD40 (gene 958) it was “inactive”; in experiment [9] it was “inactive”; in experiment [10], “inactive”; in experiment [11] it was “inactive”; in experiment [12] it was “inactive”. Besides, the outcome in experiment [13], in experiment [14] and in experiment [15] was inactive. Further, the AC50 in experiment [4] is 8.85 µM (active); with CD38, CD38 (gene 952) it was 29.9 µM (active).

For `Oc1ccc(C(c2ccc(O)cc2)C(Cl)(Cl)Cl)cc1`, the AC50 in [1] was 17 µM (active); in experiment [2], 24.8 µM (active); in [3] it was 33.9 µM (active); in experiment [4] it was 29.3 µM (active); in experiment [5], 20 µM (active); in experiment [6] it was 37 µM (active). Further, the half-maximal activity concentration (AC50) in experiment [7] is 4.66 µM (active); in experiment [8], 17.9 µM (active); in the experiment with CD38, CD38 (gene 952) it was 27.4 µM (active); with CD40, CD40 (gene 958), 24.4 µM (active); with CD69, CD69 (gene 969), 20 µM (active); in experiment [10], 10.6 µM (active). The AC50 was 38.9 µM (active) in experiment [11]; 20 µM (active) in experiment [12]; 14.2 µM (active) in experiment [13]; 24.1 µM (active) in [14]; 32.3 µM (active) in experiment [15]. In experiment [16], the result was inactive.

In the case of `CCCN(CCC)C(=O)SCC`, the result in [1], in [2], in experiment [3], in experiment [4], in experiment [5] and in experiment [6] was inactive. The outcome in [7] was “inactive”; in experiment [8] it was “inactive”; with CD38, CD38 (gene 952) it was “inactive”; in the experiment with CD40, CD40 (gene 958) it was “inactive”; with CD69, CD69 (gene 969), “inactive”; in [9] it was “inactive”. Also, the outcome in experiment [10], in experiment [11], in experiment [12], in experiment [13], in [14] and in experiment [15] was inactive. Also, the molecule was called inactive in [16]. For the same molecule, in experiment [16], the concentration at half-maximal activity (AC50) is 0.652 µM (active).

These data come from PubChem BioAssay (EPA / NIEHS).
